Composite z-score data for 36 molecules are collected here from PubChem BioAssay.

The test in a line: small molecules captured by biotinylated probe aFST – biochemical, small-molecule microarray, fluorescence 635/667, stem cell growth factor project, primary screen (AID 1086).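 Also: score merges 667 nm fluorescence with signal-to-noise of each printed compound spot.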 To be noted: higher = more signal.
In the case of `C#CCCCON=C1[C@H]2CCn3c(=O)n(C)c(=O)n3[C@H]2[C@H](O)[C@@H]2O[C@H]12`, the composite z-score came out at 0.159.

`CCCCC#C[C@@H]1C=C[C@H](OC(C)=O)[C@@H](COC(C)=O)O1` registered a composite z-score of 0.0643. `CO[C@@H]1COC(=O)[C@@H](C)COC(=O)[C@@H](C)NC(=O)CC=C[C@@H]1C` displayed a composite z-score of -0.235. `Cc1ccc(S(=O)(=O)OC[C@H]2CN3[C@H](c4ccc(Br)cc4)[C@@H](C)CC[C@H]3C(=O)O2)cc1` registered a composite z-score of -0.164. Molecule `COc1ccc(COC(=O)NN=C2C[C@@H](O)[C@@H](O)[C@@H]3[C@@H]4C(=O)N(c5cccc(Oc6ccccc6)c5)C(=O)[C@@H]4CC[C@@H]23)cc1` registered a composite z-score of 0.88. `O=C1C2=CC[C@H]3C(=O)N(c4cccc(Oc5ccccc5)c4)C(=O)[C@H]3[C@H]2[C@H](O)[C@@H]2O[C@H]12` came in with a composite z-score of 0.373. Consider `CC(CCN1CCCCc2nc(C)c(C)cc21)=NO[C@H](C)c1cn([C@H](CO)Cc2ccccc2)nn1`, for which the composite z-score stood at 0.627. As to `CO[C@@H]1COC(=O)[C@H](CCSC)NC(=O)CC=C[C@@H](C)COC(=O)CCC[C@H]1C`, the composite z-score amounted to 1.41.

`CC(CCN1CCCc2nc(C)c(C)cc21)=NO[C@@H](C)c1cc(-c2c(C)cc(C)cc2C)no1` displayed a composite z-score of 0.0731. For `CO[C@@H]1COC(=O)[C@@H](C)NC(=O)CC=C[C@@H](C)[C@H](NS(=O)(=O)c2ccc(C)cc2)COC(=O)[C@H](C)NC(=O)CC=C[C@H]1C`, the composite z-score is -0.0334. `CCN1C(=O)[C@H]2[C@H]3[C@H](O)[C@H](O)CC(=NOC[C@H]4O[C@H](c5ccccc5)C=C[C@@H]4Oc4ccc(OC)cc4)[C@@H]3CC[C@H]2C1=O` returned a composite z-score of 0.0352.

`CCOC(=O)[C@H](CC(C)C)NC(=O)CCC1CC(OC(=O)NCc2cccc3ccccc23)CC2(CCCC(COC(=O)NCC3CCCCC3)O2)O1` (stereo partly specified) came in with a composite z-score of 0.615. `CC(C)CCN1CCc2nc(COc3ccccc3)c3c(c2C1)CO[C@@H](C)C3`: the composite z-score was found to be 0.138. For `COC(=O)CC=C[C@@H](C)[C@@H](C=NO[C@H](C)c1cn([C@H](CO)Cc2ccccc2)nn1)OC`, the composite z-score worked out at 0.0782.

For `CON=C(C)CCC(=O)OC[C@H]1O[C@H](c2ccccc2)C=C[C@@H]1Oc1ccc(OC)cc1`, the composite z-score turned out to be 0.308. `CCOC(=O)NN=C1C[C@@H](O)[C@@H](O)[C@@H]2[C@@H]3C(=O)N(c4cccc(Oc5ccccc5)c4)C(=O)[C@@H]3CC[C@@H]12` gave a composite z-score of 0.0218. As for `CCN1C(=O)[C@H]2[C@H]3[C@H](O)[C@H](O)CC(=NO[C@@H](C)c4cn([C@H](CO)Cc5ccccc5)nn4)[C@@H]3CC[C@H]2C1=O`, the composite z-score stood at 0.759. With `COC(=O)CC=C[C@@H](C)[C@@H]1C=C[C@H](O)[C@@H](CO)O1`, the composite z-score was found to be 0.225. In turn, `C[C@@H](ON=C1[C@H]2CCn3c(=O)n(-c4ccccc4)c(=O)n3[C@H]2[C@H](O)[C@@H]2O[C@H]12)c1cn([C@@H]2COC[C@H]2O)nn1` gave a composite z-score of 0.236. `CC(CCC(=O)OC[C@H]1O[C@H](C#Cc2ccccc2)C=C[C@@H]1Oc1ccc(C)cc1)=NO[C@H](C)c1cn([C@H](CO)Cc2ccccc2)nn1` yielded a composite z-score of 0.337. As for `C#CCCCON=C1C[C@@H](O)[C@@H](O)[C@@H]2[C@@H]3C(=O)N(C(C)(C)C)C(=O)[C@@H]3CC[C@H]12`, the composite z-score was determined as 0.774.

Turning to `COc1ccc(COC(=O)NN=C2C[C@@H](O)[C@@H](O)[C@@H]3[C@@H]4C(=O)N(C5CCCCC5)C(=O)[C@@H]4CC[C@H]23)cc1`, the composite z-score was found to be 0.524. Then `COC(=O)CC=C[C@H](C)[C@@H](OCc1cccc(Br)c1)[C@@H](C)[C@H](OC)C1CCCCC1`, with -0.118; and `Cc1ccc(S(=O)(=O)N[C@@H]2COC(=O)[C@@H](C)COC(=O)CC=C[C@H]2C)cc1`, with 0.045. Molecule `O=C1[C@H]2[C@H]3[C@H](O)[C@H](O)CC(=NO[C@@H]4O[C@H](CO)[C@@H](O)[C@H](O)[C@H]4O)[C@H]3CC[C@H]2C(=O)N1c1cccc(Oc2ccccc2)c1` displayed a composite z-score of -0.278. Consider `CCC1=NOC(CCC2CC(OC(=O)NCc3cccc4c3OCO4)CC3(CCCC(COC(=O)NCCc4ccccc4OC)O3)O2)C1` (stereo unspecified), for which the composite z-score came to 0.243.

Turning to `CCOC(=O)[C@H](CC(C)C)NC(=O)CCC1CC(OC(=O)NCc2cccc3ccccc23)CC2(CCCC(COC(=O)NCCOc3ccccc3)O2)O1` (stereo partly specified), the composite z-score was determined as 0.0697. Next, `O=c1n(Cc2cc3c(cc2Cl)OCO3)c(=O)n2n1CC[C@@H]1C(=NOCc3ccccc3)[C@H]3O[C@H]3[C@@H](O)[C@@H]12`: 0.764; `COC(=O)[C@@H]1CC[C@H](C)[C@@H](c2ccc(C)cc2)N1C(=O)c1ccc(C=NO[C@@H](C)c2cn([C@H](CO)Cc3ccccc3)nn2)cc1`: 0.517. Next, `CC(C)=CCCC(C)=CCON=C1C[C@@H](O)[C@@H](O)[C@@H]2[C@@H]3C(=O)N(Cc4ccccc4)C(=O)[C@@H]3CC[C@H]12`: 0.342; `CC(C)C[C@H](NC(=O)CCC1CC(OC(=O)NCc2cccc3ccccc23)CC2(CCCC(COC(=O)NCc3ccccc3)O2)O1)C(=O)NCC(c1ccccc1)c1ccccc1` (stereo partly specified): 0.289; `CC(C)CON=C1C[C@@H](O)[C@@H](O)[C@@H]2[C@@H]3C(=O)N(C4CCCCC4)C(=O)[C@@H]3CC[C@@H]12`: -0.0424.

`C[C@@H](c1ccccc1)N1C(=O)[C@H]2[C@H]3[C@H](O)[C@H](O)CC(=NO[C@@H]4O[C@H](CO)[C@@H](O)[C@H](O)[C@H]4O)[C@H]3CC[C@H]2C1=O` displayed a composite z-score of 0.0934. For `COC(=O)[C@@H]1CC[C@H](C)[C@@H](c2ccc(C)cc2)N1C(=O)c1ccc(C=NOC[C@@H](C)[C@H](OCc2ccccc2)C(C)C)cc1`, the composite z-score was 0.38. Next, `C[C@@H](c1ccccc1)N1C(=O)[C@H]2[C@H]3[C@H](O)[C@H](O)CC(=NOCc4ccccc4)[C@H]3CC[C@H]2C1=O`: 0.317; `COC(=O)CC=C[C@@H](C)[C@@H](C=NOCC[C@@H]1C=C[C@H](OC(C)=O)[C@@H](COC(C)=O)O1)OC`: 0.0492.
